In the supplement of paper PMC6555819:

What was measured:
Assay in all cases: PBM binding z-score (relative to random genomic background probes); higher = stronger binding; sequences stand for … in GC…GCGATTGACAGCGTAGAATGAAGG
[1] = test system: RARb homodimer (NR concentration 270 nM)
Summary of the method: (§1)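 Binding z-scores were set against random background probes. The data came from custom Agilent 4×180K protein-binding microarrays carrying double-stranded probes with 34-nt variable regions, incubated 1 h with ligand-free nuclear receptor dimers. Partner-specific antibodies detected binding, and scanned fluorescence was regression-normalized.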

[2] = test system: RARg:RXRa (NR concentration 270 nM, RXRa partner concentration 90 nM)
Summary of the method: as §1

[3] = test system: RARg homodimer (NR concentration 270 nM)
Summary of the method: as §1

[4] = test system: RXRa DBDmut IVT, anti-RXR (DBD mutation: RXRa K156A/R161A, NR concentration 90 nM)
Summary of the method: as §1

[5] = test system: RXRa homodimer (NR concentration 180 nM)
Summary of the method: as §1

[6] = test system: THRa homodimer (NR concentration 90 nM)
Summary of the method: as §1

[7] = test system: VDR:RXRa (NR concentration 270 nM, RXRa partner concentration 90 nM)
Summary of the method: as §1

[8] = test system: VDR homodimer (NR concentration 270 nM)
Summary of the method: as §1

Sequence | PBM binding z-score [1] | PBM binding z-score [2] | PBM binding z-score [3] | PBM binding z-score [4] | PBM binding z-score [5] | PBM binding z-score [6] | PBM binding z-score [7] | PBM binding z-score [8]
ATATGTAGGTTAGCTGGGGTCATTCATACTAGGC | 3.88 | 4.01 | 3.08 | 2.52 | 5.44 | 3.63 | 6.21 | 4.81
CCTAGCAGGTCAATCTGGGTCACTCAAGGCTTGA | 4.09 | 4.92 | 5.25 | 2.2 | 4.25 | 1.44 | – | 1.66
TAGCCTAGCTCAGATCGGGCCAGTATACGCTATA | -1.12 | -0.862 | -0.645 | -1.11 | -0.698 | -0.99 | – | -0.652
GCATATAGGTTATACAAGGTGAAAGTCCGATTGT | 1.57 | 1.7 | 1.41 | 0.657 | 1.79 | 1.27 | – | 0.435
ACTAGTTGGTCAACTGAGGTCACACACAATTCGG | 4.82 | 4.49 | 4.46 | 1.89 | 4.58 | 4.84 | – | 3.22
GGAACGTGGGCATTCGAGTTGATAGCATGGCGAT | -0.657 | -0.318 | -0.321 | -0.166 | -0.389 | -1.07 | – | 0.0395
CCTTACGGGTCACTCGAGGTTATAGCATCGGAGT | 3.27 | 4.49 | 3.78 | 1.69 | 4.75 | 0.632 | 5.11 | 2.08
GCATATAGGTCATACAAGGTGAAAGTCCGATTGT | 3.94 | 5.1 | 4.65 | 1.98 | 4.8 | 1.62 | – | 1.23
CGTCCAAGGTCAAAGGTCAGTGGAGAGATGACGG | 5.56 | 8.71 | 8.02 | 4.1 | 10.1 | 2.93 | 6.82 | 4.05
AATACAGGGTCATCGGAGGCCAGAGTACGCACAG | 4.26 | 5.91 | 5.05 | 3.51 | 6.76 | 1.96 | – | 3.88
TAGCCGAGGTCAGATCGGGCCAGTATACGCTATA | 3.62 | 5.06 | 5.59 | 2.66 | 4.74 | 1.32 | 4.26 | 2.08
GCATATAGGTAATACAAGATGAAAGTCCGATTGT | -0.399 | 0.381 | 0.572 | 0.287 | 0.469 | -0.636 | -0.0142 | -0.117
TAGCCTAGGCCATTCAGGGGCCAGTATAGAAAGC | 0.802 | 0.999 | 0.71 | -0.81 | -0.0459 | -0.688 | – | -0.441
GCGACTGGGGCAAAGCAGGTCACCATAAGGTTGG | 3.27 | 2.56 | 2.37 | -0.174 | 2.09 | 1.37 | – | 0.256
CTCGAAAGGTCGTTTGAGGTGAGTATACGGATAA | 3.19 | 4.34 | 3.76 | 2.94 | 4.56 | 1.76 | – | 2.79
CTCGAAAGGTCGATTGAGGTGAGTATACGGATAA | 2.68 | 3.71 | 3.34 | 1.66 | 3.46 | 0.93 | – | 0.553
GATACAGGGGCAGCTAGAGGCCAGAGTATGGAAA | 1.18 | 2.18 | 1.15 | -0.0216 | 0.387 | -0.373 | – | -0.000725
CGCGAAAGGTCGGTTGAGGTGAGTATACGGATAA | 2.23 | 2.88 | 2.61 | 0.708 | 2.44 | 1.65 | – | 0.652
GGAACGAGGGCATTCGAGGTGATAGCATGGCGAT | 1.3 | 1.4 | 1.47 | 2.66 | 1.07 | 0.517 | – | 1.77
CCTAGCAGGCCAATCTGGATCACTCAAGGCTTGA | -0.439 | -0.153 | -0.148 | 0.159 | -0.35 | -0.7 | – | -0.867

Sequence | PBM binding z-score [1] | PBM binding z-score [2] | PBM binding z-score [3] | PBM binding z-score [4] | PBM binding z-score [5] | PBM binding z-score [6] | PBM binding z-score [7] | PBM binding z-score [8]
TATACATGGTCAAAGGCCAGAGTACGAATGTCGA | 1.31 | 1.59 | 1.67 | -0.652 | 1.39 | -0.46 | – | 0.302
CAAACTAGGTCACGCAAGGTCAAAGTCGAATGAC | 5.54 | 6.98 | 7.6 | 3.02 | 6.98 | 4.21 | – | 4.65
TCTGCTAGGTCAACGAAGGTCAGCTAATCTGCTA | 5.28 | 5.51 | 6.42 | 1.14 | 4.18 | 1.69 | – | 1.38
GCTAGTTGGTCAGTAAAAGGTAACACACCGGTCG | 1.31 | 0.845 | 0.741 | 0.148 | 0.462 | 0.175 | – | 0.0919
CAAACTAGGTCACGTAAGGTCAAAGTCGAATGAC | 5.56 | 7.3 | 7.46 | 2.68 | 6.84 | 5.19 | – | 4.03
AATACAGGGTCATCCTAGGCCAGAGTACGCACAG | 3.81 | 5.57 | 4.83 | 3.9 | 6.16 | 1.97 | – | 3.52
TAGCCTAGGTCAGATCGGGTCAGTATACGCTATA | 3.56 | 3.77 | 4.62 | -0.194 | 2.58 | 1.29 | 3.75 | 0.51
ATATGCAGGTTAGCTGGGGTCATTCAGACTAGGC | 3.72 | 4.14 | 3.11 | 1.89 | 5.56 | 2.98 | 6.21 | 4.17
CGTCCAAGGTCAGCGAGGTCAGTGAATGCCGAGT | 5.62 | 6.74 | 7.69 | 3.3 | 6.29 | 4.19 | – | 6.64
CCTAGTTGGTCAACGTCACACACGCTATAGGTAC | 1.13 | 0.774 | 1.18 | 0.857 | 0.526 | 0.632 | – | 0.435
TTACCGAGGTGAGCTGAGGTCGTTGATCCAACTC | 1.58 | 1.48 | 1.04 | 0.0413 | 1.7 | 1.88 | – | 1.73
CGTCCAAGGTCATAGGAGGTCAGAGAAGACAGAT | 5.31 | 6.78 | 7.13 | 4.15 | 6.71 | 3.44 | – | 4.23
TTACCAAGGTGAGCTGAGGTCATTGATCCAACTC | 3.91 | 3.65 | 3.31 | 0.946 | 4.03 | 4.43 | – | 4.32
CTCGAAAGGTCGTGCTCAGGTCAGTATACCAAAC | 4.16 | 7.03 | 4.92 | 2.37 | 5.35 | 2.7 | – | 2.45
CAAACTAGGTCACTGAGGTCAAAGTCCGTGCGTA | 5.53 | 6.59 | 7.09 | 3.56 | 6.35 | 5.12 | 7.99 | 7.63
ACTCGGAGGACAAAGATCAGAGCTACGCCAGTGA | -0.272 | 0.568 | 0.931 | 0.426 | 0.18 | -0.696 | – | -0.571
CAAACTAGGTCATGAGGTCAAAGTCCGCTTCCCG | 5.22 | 7.26 | 6.81 | 3.45 | 7.98 | 4.88 | – | 5.84
CGAACTAGATCAGAACAGGACAGTGAAGGATGAT | 0.0748 | -0.355 | 0.431 | 0.063 | 0.00592 | -0.243 | – | -0.111
CAAACCAGGTCACCGGAAGGTCAAAGTCCGCATG | 5.65 | 8.7 | 7.24 | 3.06 | 7.56 | 4.28 | – | 3.95
